In PubChem BioAssay AID1159580 (chemical genetic matrix, 2015):
Among all 5,500 compounds or so, about 2,000 (36%) were called active. Inconclusive results (about 18%) are left out. No stated cut-off is given here; in the data, active means normalized growth mostly below about 0.91 (no sharp cut-off); inconclusive means no clear call, values can overlap the other calls; inactive means mostly above about 0.92. The list shows a part of the results.

Assay: chemical genetic growth profiling, strain panel (AID 1159580);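 further: tested at 20 µM; growth read once vehicle control cultures reached saturation at 30 °C; 1 = growth at the plate median or of vehicle wells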
Conditions: growth OD

Measured: normalized growth

CC1=CC(=O)C2=C(C)CC(O)C3C(C)C(=O)OC3C12 (stereo not drawn)
inactive: S. cerevisiae deletion strains, locus YBR021W, strain FUR4, stronger effect = lower value 1.01 | S. cerevisiae deletion strains, locus YBR229C, strain ROT2, stronger effect = lower value 1 | S. cerevisiae deletion strains, locus YCL029C, strain bik1, stronger effect = lower value 1.02 | S. cerevisiae deletion strains, locus YDL035C, strain GPR1, stronger effect = lower value 1.03 | S. cerevisiae deletion strains, locus YDL074C, strain BRE1, stronger effect = lower value 1.06 | S. cerevisiae deletion strains, locus YDL101C, strain DUN1, stronger effect = lower value 1.01 | S. cerevisiae deletion strains, locus YDL185W, strain tfp1, stronger effect = lower value 1.02 | S. cerevisiae deletion strains, locus YDL192W, strain arf1, stronger effect = lower value 1.01 | S. cerevisiae deletion strains, locus YDR101C, strain arx1, stronger effect = lower value 1.06 | S. cerevisiae deletion strains, locus YDR162C, strain NBP2, stronger effect = lower value 0.989 | S. cerevisiae deletion strains, locus YDR318W, strain mcm21, stronger effect = lower value 0.994 | S. cerevisiae deletion strains, locus YDR388W, stronger effect = lower value 1.02 | S. cerevisiae deletion strains, locus YDR502C, strain sam2, stronger effect = lower value 1.04 | S. cerevisiae deletion strains, locus YEL061C, strain CIN8, stronger effect = lower value 1 | S. cerevisiae deletion strains, locus YER110C, stronger effect = lower value 1.02 | S. cerevisiae deletion strains, locus YER155C, strain BEM2, stronger effect = lower value 1 | S. cerevisiae deletion strains, locus YER167W, strain BCK2, stronger effect = lower value 1 | S. cerevisiae deletion strains, locus YGL078C, strain dbp3, stronger effect = lower value 1.03 | S. cerevisiae deletion strains, locus YGL086W, strain mad1, stronger effect = lower value 1.04 | S. cerevisiae deletion strains, locus YGL248W, strain PDE1, stronger effect = lower value 0.997 | S. cerevisiae deletion strains, locus YGR135W, strain pre9, stronger effect = lower value 1.02 | S. cerevisiae deletion strains, locus YGR229C, strain SMI1, stronger effect = lower value 1.01 | S. cerevisiae deletion strains, locus YGR252W, strain gcn5, stronger effect = lower value 0.969 | S. cerevisiae deletion strains, locus YHR030C, strain SLT2, stronger effect = lower value 0.999 | S. cerevisiae deletion strains, locus YHR079C, strain IRE1 (second series), stronger effect = lower value 1.02 | S. cerevisiae deletion strains, locus YHR094C, strain hxt1, stronger effect = lower value 1.01 | S. cerevisiae deletion strains, locus YHR129C, strain ARP1, stronger effect = lower value 1.01 | S. cerevisiae deletion strains, locus YHR200W, strain rpn10, stronger effect = lower value 1.02 | S. cerevisiae deletion strains, locus YIL066C, strain RNR3, stronger effect = lower value 0.993 | S. cerevisiae deletion strains, locus YIL073C, strain SPO22, stronger effect = lower value 1.08 | S. cerevisiae deletion strains, locus YIL125W, strain kgd1, stronger effect = lower value 1.03 | S. cerevisiae deletion strains, locus YIR030C, strain dcg1, stronger effect = lower value 1.01 | S. cerevisiae deletion strains, locus YJL095W, strain BCK1, stronger effect = lower value 0.985 | S. cerevisiae deletion strains, locus YJL134W, strain LCB3, stronger effect = lower value 0.996 | S. cerevisiae deletion strains, locus YJL168C, strain set2, stronger effect = lower value 1.01 | S. cerevisiae deletion strains, locus YJL187C, strain SWE1 (second series), stronger effect = lower value 0.997 | S. cerevisiae deletion strains, locus YJR043C, strain POL32, stronger effect = lower value 1.01 | S. cerevisiae deletion strains, locus YJR075W, strain HOC1, stronger effect = lower value 0.992 | S. cerevisiae deletion strains, locus YKL009W, strain mrt4, stronger effect = lower value 1.01 | S. cerevisiae deletion strains, locus YKL068W, stronger effect = lower value 0.999 | S. cerevisiae deletion strains, locus YKL085W, strain MDH1 (second series), stronger effect = lower value 0.992 | S. cerevisiae deletion strains, locus YKL085W, strain MDH1, stronger effect = lower value 0.992 | S. cerevisiae deletion strains, locus YKL190W, strain CNB1, stronger effect = lower value 1.01 | S. cerevisiae deletion strains, locus YKR001C, strain vps1, stronger effect = lower value 1.05 | S. cerevisiae deletion strains, locus YLR039C, strain RIC1, stronger effect = lower value 1.07 | S. cerevisiae deletion strains, locus YLR058C, strain SHM2, stronger effect = lower value 0.99 | S. cerevisiae deletion strains, locus YLR102C, strain apc9, stronger effect = lower value 1.02 | S. cerevisiae deletion strains, locus YLR262C, strain YPT6, stronger effect = lower value 1.04 | S. cerevisiae deletion strains, locus YLR268W, strain sec22, stronger effect = lower value 1.07 | S. cerevisiae deletion strains, locus YLR330W, strain CHS5, stronger effect = lower value 1.01 | S. cerevisiae deletion strains, locus YLR342W, strain FKS1 (second series), stronger effect = lower value 1.06 | S. cerevisiae deletion strains, locus YLR371W, strain rom2, stronger effect = lower value 1.05 | S. cerevisiae deletion strains, locus YLR418C, strain cdc73, stronger effect = lower value 1.01 | S. cerevisiae deletion strains, locus YML016C, strain PPZ1, stronger effect = lower value 1 | S. cerevisiae deletion strains, locus YML032C, strain rad52, stronger effect = lower value 0.988 | S. cerevisiae deletion strains, locus YML124C, strain tub3, stronger effect = lower value 1.01 | S. cerevisiae deletion strains, locus YMR078C, strain ctf18, stronger effect = lower value 1.03 | S. cerevisiae deletion strains, locus YMR223W, strain ubp8, stronger effect = lower value 0.99 | S. cerevisiae deletion strains, locus YMR307W, strain GAS1, stronger effect = lower value 1.02 | S. cerevisiae deletion strains, locus YNL067W, strain RPL9B, stronger effect = lower value 1 | S. cerevisiae deletion strains, locus YNL153C, strain GIM3, stronger effect = lower value 0.999 | S. cerevisiae deletion strains, locus YNL233W, strain BNI4, stronger effect = lower value 1 | S. cerevisiae deletion strains, locus YNL250W, strain rad50, stronger effect = lower value 1.03 | S. cerevisiae deletion strains, locus YNL271C, strain bni1, stronger effect = lower value 1.02 | S. cerevisiae deletion strains, locus YNL298W, strain CLA4, stronger effect = lower value 1.01 | S. cerevisiae deletion strains, locus YNL307C, strain MCK1, stronger effect = lower value 1.03 | S. cerevisiae deletion strains, locus YNL322C, strain KRE1, stronger effect = lower value 1 | S. cerevisiae deletion strains, locus YNR052C, strain pop2, stronger effect = lower value 1.01 | S. cerevisiae deletion strains, locus YOL006C, strain TOP1, stronger effect = lower value 1.13 | S. cerevisiae deletion strains, locus YOL012C, strain htz1 0.87 | S. cerevisiae deletion strains, locus YOL147C, strain pex11, stronger effect = lower value 1.03 | S. cerevisiae deletion strains, locus YOR061W, strain CKA2, stronger effect = lower value 1.01 | S. cerevisiae deletion strains, locus YOR069W, strain VPS5, stronger effect = lower value 1 | S. cerevisiae deletion strains, locus YOR136W, strain idh2, stronger effect = lower value 1.03 | S. cerevisiae deletion strains, locus YOR144C, strain elg1, stronger effect = lower value 1.01 | S. cerevisiae deletion strains, locus YOR184W, strain ser1, stronger effect = lower value 1.06 | S. cerevisiae deletion strains, locus YOR316C, strain cot1, stronger effect = lower value 1.01 | S. cerevisiae deletion strains, locus YPR119W, strain clb2, stronger effect = lower value 1.02 | S. cerevisiae deletion strains, locus YPR141C, strain kar3, stronger effect = lower value 1 | S. cerevisiae deletion strains, locus YPR163C, strain tif3, stronger effect = lower value 1.01 | S. cerevisiae deletion strains, locus YPR167C, strain met16, stronger effect = lower value 1.03 | S. cerevisiae deletion strains, strain wtn01, stronger effect = lower value 1.08 | S. cerevisiae strains, strain wild type, stronger effect = lower value 0.998
